From PubChem BioAssay (NCATS)
Records with an inconclusive call do not appear. A call without a number means that no potency is given here. Unmarked numbers belong to inactive results. Active and inactive are the calls of the source. The call rests on the fitted dose curve; in most records, active means well fitted curve in the direction sought with a large enough effect; inconclusive means small, poorly fitted or top-dose-only effect, or another doubt; inactive means no such curve, though single readings can be large; an effect the other way counts as inactive or inconclusive.

Experiments:
[1] = system: Zika virus NS2B-NS3 protease; assay: Primary screen GU AMC qHTS for Zika virus inhibitors (AID 1347154); further: nearly all actives have a fitted effect of over 70% in size
In short: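 Unlinked Zika NS2B hydrophilic domain/NS3 protease domain noncovalent complex (25 nM final) in 10 mM Tris-HCl pH 8.0, 0.01% Tween 20, with AMC peptide substrate. Fluorescence (ex 340, em 450 nm) change over 15 min, room temperature; percent inhibition fitted to 4-parameter Hill equation.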

[2] = Counterscreen qHTS for small molecule stabilizers of the endoplasmic reticulum resident proteome: GLuc-NoTag assay (AID 1508627); further: series mostly up to about 76 µM
In short: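 Secreted GLuc lacking the SERCaMP modification is measured in SH-SY5Y cells exposed to compound for 19 h and then to thapsigargin (100 nM, 4 h) to deplete ER calcium; hits retested at 11 concentrations, up to 76.6 uM.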

[3] = Primary qHTS for small molecule stabilizers of the endoplasmic reticulum resident proteome: Secreted ER Calcium Modulated Protein (SERCaMP) assay (AID 1508630)
In short: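 The SH-SY5Y reporter protocol was run at 3 concentrations up to 38.3 uM (primary) or 11 concentrations (follow-up): 16 h compound, 100 nM thapsigargin for 4 h, then extracellular luciferase luminescence.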

Row | Structure (SMILES) | Potency [1] | Potency [2] | Potency [3]
1 | NCCc1ccccn1 | inactive |  | 
2 | CC(C)[C@]1(O)[C@@H](OC(=O)c2ccc[nH]2)[C@@]2(O)[C@@]3(C)C[C@]4(O)O[C@@]5([C@H](O)[C@@H](C)CC[C@]35O)[C@@]2(O)C41C | inactive | inactive | inactive
